Data published in PubChem BioAssay (NCATS).
Where “and” joins values, the source holds several entries; their conditions need not be identical. Equal entries are not always repeated. Records with an inconclusive call do not appear. Values without a mark were called inactive. Calls of active or inactive are those of the source. Calls follow the shape of the dose curve; as a rule, active = well fitted inhibition curve with a large enough effect; inconclusive = small, poorly fitted or top-dose-only effect; inactive = flat fitted curve, though single readings scatter.

Assay: P-glycoprotein substrates identified in KB-8-5-11 adenocarcinoma cell line, qHTS therapeutic library screen (AID 1346987); also: nearly all actives have a fitted effect of over 65% in size
Conditions: KB-8-5-11 (P-gp overexpressing) viability, CellTiter-Glo, 72 h; series mostly up to 44.5 µM; activity change, negative = cytotoxicity: at the top concentration
Outline: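 KB-8-5-11, a colchicine-selected P-gp-overexpressing KB-3-1 subline, was grown without colchicine for the assay. Cells were seeded at 500 cells/well, dosed in concentration-response and incubated 72 h at 37 degree C, 5% CO2. Viability was read by CellTiter-Glo luminescence.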
% is scaled to controls: 0 for no effect and ±100 for the full control effect; potency is read from the fitted curve at half-maximal effect.

| Structure (SMILES) | activity change, negative = cytotoxicity | Potency | outcome |
| --- | --- | --- | --- |
| CCC(=O)N1CCOc2c(cc(-c3ccc(OC)c(OC)c3)cc2OC[C@H]2CCCN(C)C2)C1 | -19.4% |  |  |
| c1ccc(-c2ccc(CNc3nc(-c4ccccn4)nnc3-c3ccccc3)cc2)cc1 |  | 4.61 µM (active) |  |
| Cc1cc(NC(=O)NCCN2CCC(O)(Cc3ccccc3)CC2)c2ccccc2n1 |  |  | inactive |
| Cc1cc2occ(CN(C)CCN(C)Cc3cn(-c4cccc(C(F)(F)F)c4)c4ccccc34)c(=O)c2cc1C |  | 18.4 µM (active) |  |
| CC(C)(C)NC(=O)[C@H]1CC[C@H]2[C@@H]3CC[C@H]4NC(=O)CC[C@]4(C)[C@H]3CC[C@]12C | -25.1% |  |  |
| C=C1CCN([C@H](C)[C@](O)(Cn2cncn2)c2ccc(F)cc2F)CC1 | -11.8% |  |  |
| Cc1cc(OCCCS(C)(=O)=O)cc(C)c1-c1cccc(COc2ccc(C3=CC(=O)NS3=O)cc2)c1 (centres undefined) | -17.9% |  |  |
| O=C(Nc1nnc(-c2ccc3c(c2)OCCO3)o1)C1CCCCC1 | -19.9% |  |  |
| CC(C)(O)C1CC(=O)C2(C)C(CCC3(C)C(c4ccoc4)OC(=O)C4OC432)C12CCC(=O)OC2 (centres undefined) |  |  | inactive [at 17.3 µM] |
| O=C(Nc1cccc(C(F)(F)F)c1)Nc1ccc(Br)cc1-c1nn[nH]n1 | -10.6% |  |  |
| CCC(C)[C@H]1O[C@]2(C=C[C@@H]1C)C[C@@H]1C[C@@H](C/C=C(\C)[C@@H](O[C@H]3C[C@H](OC)[C@@H](O[C@H]4C[C@H](OC)[C@H](NC(C)=O)[C@H](C)O4)[C@H](C)O3)[C@@H](C)/C=C/C=C3\CO[C@@H]4[C@H](O)C(C)=C[C@@H](C(=O)O1)[C@]34O)O2 (some centres undefined) |  | 5.17 µM (active) and 18.4 µM (active) |  |
| Cc1cc2ncc(C(=O)NCC(C)(C)NCC(=O)N3CCC[C@H]3C#N)cn2n1 | 8.79% |  |  |
| O=C(NCCN1CCN(c2cccc3ccc(O)cc23)CC1)c1ccc(F)cc1 | -20.3% |  |  |
| C=C1C(=O)O[C@@H]2C[C@H](C)C3=CC(=O)[C@H](O)[C@@]3(C)C[C@H]12 | -2.51% |  |  |
| Cc1ccc(C(C)C)c(O[C@@H]2O[C@H](CO)[C@@H](O)[C@H](O)[C@H]2O)c1 | -4.04% |  |  |
| C=C(NC(=O)C(=C)NC(=O)c1csc(C2=NC3c4csc(n4)C4NC(=O)c5csc(n5)C(C(C)(O)C(C)O)NC(=O)C5CSC(=N5)/C(=C/C)NC(=O)C(C(C)O)NC(=O)c5csc(n5)C3(CC2)NC(=O)C(C)NC(=O)C(=C)NC(=O)C(C)NC(=O)C(C(C)CC)NC2C=Cc3c(C(C)O)cc(nc3C2O)C(=O)OC4C)n1)C(N)=O (centres undefined) | -3.39% |  |  |
| O=C1Nc2ccccc2-c2nc3ccccc3c(=O)n2-c2c(O)cccc21 | -2.59% |  |  |
| C[C@@H](O[C@H]1OCCN(Cc2nn(P(=O)(O)O)c(=O)[nH]2)[C@H]1c1ccc(F)cc1)c1cc(C(F)(F)F)cc(C(F)(F)F)c1 | -6.43% [at 17.3 µM] |  |  |
| O=C1C(Cc2ccc(O)cc2)N2C(=O)CCN(C(=O)NCc3ccccc3)C2CN1Cc1cccc2ccccc12 (centres undefined) | 3.1% |  |  |
| CCc1c(Cl)c(O)c(Cl)c(O)c1C(=O)O[C@H]1[C@H](O)[C@H](OC)[C@H](OC/C2=C\C=C\C[C@H](O)/C(C)=C\[C@H](CC)[C@@H](O[C@@H]3OC(C)(C)[C@@H](OC(=O)C(C)C)[C@H](O)[C@@H]3O)/C(C)=C/C(C)=C/C[C@@H]([C@@H](C)O)OC2=O)O[C@@H]1C | 8.88% [at 17.3 µM] |  |  |

| Structure (SMILES) | activity change, negative = cytotoxicity | Potency | outcome |
| --- | --- | --- | --- |
| CC(C)c1c(O)ccc2c1CC[C@H]1C(C)(C)CCC[C@]21C | -18.1% |  |  |
| CC1CCCC[C@H]2C(=O)C=C[C@H](O)[C@@H]2CC(=O)O1 (some centres undefined) |  | 7.31 µM (active) |  |
| O=C(COc1ccc(C(=O)c2ccccc2)cc1)NC1CCN(Cc2ccccc2)CC1 | -21.6% |  |  |
| O=C1Cc2c([nH]c3ccc(Br)cc23)-c2ncccc2N1 | -6.51% |  |  |
| Nc1ncnc2c1nc(Cl)n2C1OC2COP(=O)(O)OC2C1O (centres undefined) |  | 1.46 µM (active) |  |
| COC(=O)c1ccc(N2CCN(C)CC2)c(NC(=O)c2cccc(OC)c2)c1 | -19.6% |  |  |
| CNc1cc2[nH]c(=O)n(-c3ccc(NC(=O)NS(=O)(=O)c4ccc(Cl)s4)cc3)c(=O)c2cc1F | 4.6% |  |  |
| CC(=O)O[C@@H]1[C@@H](O)[C@H](O[C@@H]2[C@@H](O)[C@@H](O)[C@H](O[C@H]3[C@H](O[C@H]4[C@H](O[C@H]5CC[C@@]6(C)C(CC[C@]7(C)C6CC=C6[C@@H]8CC(C)(C)CC[C@]8(C(=O)O)CC[C@]67C)[C@]5(C)CO)O[C@H](CO)[C@@H](O)[C@@H]4O)OC[C@@H](O)[C@@H]3O)O[C@H]2C)OC[C@H]1O (some centres undefined) | 7.23% [at 9.29 µM] |  |  |
| Cn1ncc(Cl)c1-c1cc(C(=O)N[C@H](CN)Cc2cccc(F)c2)sc1Cl |  | 18.4 µM (active) |  |
| Cc1cc(C)c(-n2cc(C)c3c(Cl)nc(C)nc32)c(C)c1 | -16% |  |  |
| Cc1[nH]c2ccccc2c1CCNCc1ccc(/C=C/C(=O)NO)cc1 |  | 0.366 µM (active) |  |
| C[C@@H](Nc1ncnc2[nH]c(-c3ccc(O)cc3)cc12)c1ccccc1 |  | 8.2 µM (active) |  |
| CCC/C=C\C=C/CCc1cc(O)c([C@@H]2O[C@H](CO)[C@@H](O)[C@H](O)[C@H]2O)c(O)c1C(=O)OC | -5.96% [at 17.3 µM] |  |  |
| C=CC(=O)Nc1ccc2ncnc(Nc3cccc(Br)c3)c2c1 |  | 8.2 µM (active) |  |
| CCCNCCc1ccc(NS(=O)(=O)c2ccc(OC(F)(F)F)cc2)cc1 | -6.03% |  |  |
| CC(C)c1cccc(C(C)C)c1NC(=O)Nc1ccc(Sc2ccc([N+](=O)[O-])cc2)cc1 |  | 5.8 µM (active) |  |
| COc1ccc2c(c1O[C@H]1CCNC1)CCC2 | 2.35% |  |  |
| CC(=O)OC1C(OC(=O)c2ccccc2)C2C(C)(C)CCC(OC(C)=O)C2(C)C23CCC(C)(C2)C(=O)CC13 (centres undefined) | -18.9% [at 17.3 µM] |  |  |
| COc1ccc(-c2csc(NC(=O)[C@H]3CCCCN3S(=O)(=O)c3ccc(C)cc3)n2)cc1 | -21% |  |  |
